ATXN2 expr inh – Primary qHTS for Inhibitors of ATXN expression; HEK-293 ATXN2-luciferase reporter, luminescence, 24 h; Potency, µM (series often up to 57 µM), inactives show at the top dose activity change, negative = inhibition, usual class: inhibitors; 0.72% of 360,000 active; further: on the % scale 0 is the no-effect control and ±100 the full control effect; nearly all actives have a fitted effect of over 55% in size
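ATXN2-luciferase reporter cells (luciferase flanked by upstream and downstream ATXN2 gene portions) were treated 24 h at 37 °C with compounds at up to 57 uM. SteadyGlo luminescence gave expression; GF-AFC fluorescence gave viability.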
HepG2 viability – qHTS for Inhibitors of TGF-b: Cytotox Counterscreen; HepG2 CAGA-GFP viability, ATP luminescence, 18 h; Potency, µM (titrated, usually from 46.1 µM), inactives show at the highest dose activity change, negative = cytotoxicity, actives largely listed as cytotoxic; 0.76% of 410,000 active; AID 588856, 2011
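HepG2 CAGA-GFP cells (1000/well, DMEM with 1% FBS) received compound, then TGF-beta at 500 pg/mL final, and were incubated 18 hours at 37 degrees C. Viability was read by CellTiter-Glo luminescence. Media-only wells were set as complete cell-killing and DMSO as no toxicity.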
TGFb inhibitor – qHTS for Inhibitors of TGF-b | HepG2 CAGA-GFP TGF-b/SMAD3 reporter, GFP fluorescence, 18 h; TGF-beta stimulated, 500 pg/mL final | Potency, µM (series often up to 46.1 µM), for the others: top-dose activity, negative = inhibition, actives largely listed as inhibitors | 1.2% of 410,000 active; further: on the % scale 0 is the no-effect control and ±100 the full control effect; nearly all actives have a fitted effect of over 65% in size
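HEPG2 CAGA-GFP reporter cells (1000/well, DMEM with 1% FBS) received compounds, then recombinant TGF-beta at 500 pg/mL final for 18 hours at 37 degrees C. Per-cell GFP summed per well was normalised to unstimulated and stimulated DMSO controls before curve fitting.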
TDP1 cell noCPT – qHTS for Inhibitors of human tyrosyl-DNA phosphodiesterase 1 (TDP1): qHTS in cells in absence of CPT; AID 686978, 2013; Potency, µM (doses to about 46.2 µM), for the others: at the top dose activity change, negative = growth inhibition, actives largely listed as inhibitors; 15% of 420,000 active; DT40 Tdp1-/- hTDP1 cells, no CPT, ATP luminescence, 48 h; further: on the % scale 0 is the no-effect control and ±100 the full control effect; nearly all actives have a fitted effect of over 55% in size
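Compound effects on proliferation are scored in DT40 Tdp1-/-;hTDP1 cells in the absence of CPT. ATP levels (CellTiter-Glo luminescence) are recorded after a ≥48 hr, 37 °C incubation.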
S2 tox – Viability Counterscreen for Primary qHTS for Inhibitors of ATXN expression. S2 cells (HEK-293 line with an ATXN2-luciferase reporter) viability, CellTiter-Fluor protease fluorescence, 24 h. Potency, µM (titrated, usually from 56.7 µM), hits mostly cytotoxic. 0.49% of 400,000 active. AID 651635, 2014; further: nearly all actives have a fitted effect of over 40% in size
DT40 TDP1 CPT – qHTS for Inhibitors of human tyrosyl-DNA phosphodiesterase 1 (TDP1): qHTS in cells in presence of CPT | AID 686979, 2013 | Potency, µM (top dose mostly 46.2 µM), inactives show at the top dose activity change, negative = growth inhibition, usual class: inhibitors | chicken DT40 Tdp1-/-;hTDP1 cells + 20 nM CPT, ATP luminescence, 48 h | 12% of 420,000 active; further: on the % scale 0 is the no-effect control and ±100 the full control effect; nearly all actives have a fitted effect of over 55% in size
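Cell growth measured by CellTiter-Glo luminescence after a minimum 48 h, 37 C compound exposure with 20 nM CPT in Tdp1-knockout DT40 cells stably expressing hTDP1, seeded 400/well; qHTS titration format.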
* hit, by the source's call; i = inactive; ? = inconclusive; nt = no result shown. In the library only some 17% were active in any assay of this set; here they are far more common. The call rests on the fitted dose curve; in most records, active means well fitted curve in the direction sought with a large enough effect; inconclusive means small, poorly fitted or top-dose-only effect, or another doubt; inactive means no such curve, though single readings can be large; an effect the other way counts as inactive or inconclusive. Potency means the concentration at half of the fitted maximal effect.

SMILES	ATXN2 expr inh	HepG2 viability	TGFb inhibitor	TDP1 cell noCPT	S2 tox	DT40 TDP1 CPT
CC1CN(CC(=O)Nc2cccc(C(=O)Nc3cccc(C(F)(F)F)c3)c2)CC(C)O1 (stereo unspecified)	-15.1%	-30.2%	-13.3%	23.1µM*	i	23.1µM*
CN1CCN(c2ccccc2NC(=O)COc2ccc(Cl)cc2)CC1	0.5%	-1.3%	-0.1%	-15.1%	i	-7.3%
Cc1ccc(-c2nc(NCCCO)c3ccccc3n2)cc1	1.0%	-21.2%	-16.1%	?	i	?
Cc1ccc(CC(=O)NCCCc2ccccc2)cc1	-0.8%	-6.5%	-7.5%	-11.4%	i	-7.1%
COc1ccc(C2/C(=C(/O)c3ccc4c(c3)CC(C)O4)C(=O)C(=O)N2CCCn2ccnc2)cc1OC (stereo unspecified)	-14.1%	1.3%	-1.8%	18.8%	i	5.3%
CCOC(=O)N1CCN(CCC(=O)Nc2ccc(C)cc2)CC1	?	-0.5%	2.3%	3.3%	i	-8.9%
Cc1noc(C)c1COc1cccc(C(=O)Nc2ccc(Br)cc2F)c1	-6.4%	3.8%	-22.7%	6.51µM*	i	8.2µM*
Clc1ccc(OCCCn2ccnc2)c(Br)c1	-22.4%	-36.8%	-6.5%	?	?	?
COc1ccc2c(c1)c(C(=O)N1CCN(C)CC1)c(C)n2-c1ccccc1	-36.3%	-0.7%	7.4%	-10.2%	?	-14.7%
COC(=O)c1ccc(NC(=O)CSc2ccc(-c3sc(-c4ccccc4)nc3C)nn2)cc1	nt	-2.9%	-1.3%	11.6µM*	nt	?
O=C(c1cn(Cc2ccccc2)nc1-c1ccccc1)N1CCN(c2ccccn2)CC1	-5.7%	-22.8%	-12.0%	5.8µM*	i	5.8µM*
COc1ccc(CNc2cc(-c3cccc(NS(C)(=O)=O)c3)ncn2)c(OC)c1	nt	nt	nt	-23.4%	nt	?
COc1cc(OC)c(NC(=O)CN2C(=O)CCn3nc(-c4cccn4C)cc32)cc1Cl	1.5%	2.5%	13.4%	-1.9%	i	-14.2%
O=C(COC(=O)CN1C(=O)C2CC=CCC2C1=O)Nc1cccc([N+](=O)[O-])c1 (stereo unspecified)	nt	-0.3%	0.0%	-16.6%	i	-22.6%
Cc1ccc(C2=NN3C(=O)c4ccccc4C3C2)cc1 (stereo unspecified)	-0.2%	-12.9%	?	?	i	-29.9%
O=C(NCc1ccco1)/C(=C/c1ccc(C(F)(F)F)cc1)c1nc2ccccc2[nH]1	28.3%	-24.8%	-2.7%	?	i	?
Cc1nc2ccccc2c(=O)n1NC(=O)c1cccc([N+](=O)[O-])c1	-0.9%	2.4%	11.5%	23.1%	i	10.4%
COC(=O)c1ccc(NC(=O)c2ccc3c(c2)OCO3)cc1	38.9%	-15.9%	2.4%	-13.9%	i	1.9%
O=C(NCc1cccnc1)C(=O)NCC(c1ccco1)N1CCN(c2ccc(F)cc2)CC1 (stereo unspecified)	-20.2%	-59.7%	-18.0%	16.4µM*	i	23.1µM*
Cc1ccc(-n2nc(C)c3c(-c4cccs4)c(C#N)c(N)nc32)cc1	3.4%	-16.7%	-0.2%	23.1µM*	i	?
CCOc1ccc(NC(=O)c2cc(OC)nc3ccccc23)cc1	-23.9%	-1.8%	-25.3%	0.581µM*	?	0.517µM*
COC(=O)c1cc(NC(=O)Nc2ccc3snnc3c2)cc(C(=O)OC)c1	3.6%	-4.6%	16.7%	-5.1%	i	-12.1%
COc1cc(Cl)c(NC(=O)c2cc3ccccn3n2)c(OC)c1	17.0%	-28.4%	3.3%	20.6µM*	i	16.4µM*
